Records with an inconclusive call do not appear. Active and inactive are the calls of the source. Calls follow the shape of the dose curve; as a rule, active = well fitted activation curve with a large enough effect; inconclusive = small, poorly fitted or top-dose-only effect; inactive = no such curve, though single readings can be large or run the other way.
Experiment: qHTS assay for re-activators of p53 using a Luc reporter: Hit Validation; also: nearly all actives have a fitted effect of over 75% in size; as to activation: 0% is about no effect
Settings: p53-responsive luciferase reporter cells, luminescence, H1299 line expressing heat-sensitive Ala138Val p53; series mostly up to 46.1 µM; activation: at the top concentration
Method in brief: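 H1299 (p53-null) cells stably carrying p53-A138V and a BP100-luciferase reporter, 1000 cells/well, treated 24 h at 37 deg C. Compounds at several concentrations, 1:5 dilution; nocodazole control; luminescence read after 10 min with detection reagent.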
Potency is read from the fitted curve at half-maximal effect.

Potency, active:
Cc1cc(C(=O)N2CCN(c3ccccc3Cl)CC2)c(C)o1 29100 nM, CC(C)C(=O)Nc1ccc(-c2nc3cccnc3o2)cc1 366 nM, O=C(Nc1nc2c(s1)CCCC2)C1COc2ccccc2O1 (stereo not drawn) 231 nM, COc1ccc2oc(C(=O)Nc3nc(C)cs3)c(C)c2c1 1840 nM, COc1ccc(-c2cc3ccc(F)cc3cn2)cc1 920 nM, COc1ccccc1NC(CC(=O)c1ccccc1)C(=O)OCC(=O)c1ccc(F)cc1 (stereo not drawn) 231 nM

activation, inactive:
CN(C)c1ccc(CNC2CC(C)(C)NC(C)(C)C2)cc1 25%, O=C(COC(=O)c1cc2ccccc2oc1=O)Nc1cccc(S(=O)(=O)N2CCCCCC2)c1 37.5%, c1ccc2cc3c(NCCN4CCOCC4)ccnc3cc2c1 11.5%, COCc1[nH]nc2c1C(c1cccc(OC)c1)C(C#N)=C(N)O2 (stereo not drawn) -18.2%, CCC(Sc1nc2ccccc2c(=O)n1CCN1CCOCC1)C(=O)NCc1cccnc1 (stereo not drawn) -24.5%, Cc1cc(NC(c2cccnc2)c2ccc3cccnc3c2O)no1 (stereo not drawn) 128%, COc1cc(C(=S)N2CCOCC2)ccc1OC(=O)c1ccccc1C -7.81%, Cc1ccc(NC(=O)CCN2C(=O)c3cccc([N+](=O)[O-])c3C2=O)c(Br)c1 38%, CN1CC(C(=O)Nc2ccc(F)c(Cl)c2)CC1=O (stereo not drawn) -4.69%, O=C(Cn1cc(SCc2ccc(F)cc2)c2ccccc21)N1CCOCC1 -86.5%, COCCN(Cc1cn[nH]c1-c1ccc2cc(OC)ccc2c1)C(C)C 31.8%, Cc1cccc2nc(CSC(=N)N)c(Br)n12 3.7% [at 9.22 µM]

From PubChem BioAssay AID624305 (National Center for Advancing Translational Sciences (NCATS), 2012)
